Data taken from PubChem BioAssay AID686979 (National Center for Advancing Translational Sciences (NCATS), 2013).
Among all 420,000 compounds or so, about 50,000 (12%) were called active. About 26% were inconclusive and are not listed. For the sample, actives were picked, then their nearest neighbours and some compounds at random. Values without a mark were called inactive. The call rests on the fitted dose curve; in most records, active means well fitted inhibition curve with a large enough effect; inconclusive means small, poorly fitted or top-dose-only effect; inactive means flat fitted curve, though single readings scatter.

Test: qHTS for Inhibitors of human tyrosyl-DNA phosphodiesterase 1 (TDP1): qHTS in cells in presence of CPT; further: nearly all actives have a fitted effect of over 55% in size
Conditions: chicken DT40 Tdp1-/-;hTDP1 cells + 20 nM CPT, ATP luminescence, 48 h; series mostly up to 46.2 µM; activity change, negative = growth inhibition: at the top concentration
How it was run: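 Cell growth measured by CellTiter-Glo luminescence after a minimum 48 h, 37 C compound exposure with 20 nM CPT in Tdp1-knockout DT40 cells stably expressing hTDP1, seeded 400/well; qHTS titration format.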
On the % scale 0 is the no-effect control and ±100 the full control effect; potency means the concentration at half of the fitted maximal effect.

Structure (SMILES) | activity change, negative = growth inhibition | Potency
Cc1ccc(S(=O)(=O)NCC(=O)N(CC(=O)NCC2CCCO2)c2cccc(F)c2)cc1 (stereo not given) | -1.7% | –
O=C(NNC(=O)C1CCCC1)c1ccc(F)cc1 | -1.66% | –
O=C(CC1SC(N2CCCC2)=NC1=O)Nc1ccc(C(=O)NCCc2ccc(F)cc2)cc1 (stereo not given) | -11.2% | –
COc1cc(C(CC(=O)NCCC(C)C)N2Cc3ccccc3C2=O)cc(OC)c1OC (stereo not given) | -7.29% | –
O=C(Nc1cc(S(=O)(=O)N2CCOCC2)ccc1OCC(F)(F)F)c1ccc(N2CCCC2=O)cc1 | -16% | –
COc1cc(NC(=O)CCn2nc(C)cc2C)cc(OC)c1OC | -14.5% | –
O=C1C2C3C=CC(C3)C2C(=O)N1c1ccc(S(=O)(=O)Nc2nccs2)cc1 (stereo not given) | -8.65% | –
CCOC(=O)N1CCC(Nc2c(NCCCN3CCN(c4ccc(OC)cc4)CC3)c(=O)c2=O)CC1 | -0.704% | –
Nc1nc(SCC(=O)Nc2cc(C(F)(F)F)ccc2Cl)[nH]c(=O)c1NC(=O)c1ccco1 | 2.93% | –
O=c1c(-c2ccccc2Cl)c[nH]n1-c1ccccc1 | -13.2% | –
c1ccc(-c2nc(NCc3ccco3)c3ccccc3n2)cc1 | – | 16.4 µM (active)
CC(C)(C)NC(=O)COc1ccc(CNc2ccc3[nH]c(=O)[nH]c3c2)cc1 | 2.77% | –
Cc1cccc(N2CCN(C(=O)c3ccc4c(c3)CCN4S(=O)(=O)c3ccccc3)CC2)c1C | – | 5.8 µM (active)
COc1ccc(N(C(=O)CNC(=O)c2ccco2)C(C(=O)NCC2CCCO2)c2ccccc2)cc1Cl (stereo not given) | 11.1% | –
CCc1noc(C)c1C(=O)NCCN1Cc2cc(OC)ccc2OC(CC)C1 (stereo not given) | -8.71% [at 9.04 µM] | –
O=C(NCc1ccccn1)C1CCN(S(=O)(=O)c2ccc(Br)cc2)CC1 | -7.15% | –
S=C(Nc1ccc(Br)cc1Cl)N1CCC2(CC1)OCCO2 | -0.753% | –
CCc1ccc[n+](-c2nc([O-])sc2C=O)c1 | -0.903% | –
COc1ccc(-c2cc(C(=O)N3CCN(c4ccc(F)cc4)CC3)no2)cc1 | -2.11% | –
CN[C@@H]1[C@H](O[C@H]2[C@H](O[C@H]3[C@H](O)[C@@H](O)[C@H](N=C(N)N)[C@@H](O)[C@@H]3N=C(N)N)O[C@@H](C)[C@]2(O)CO)O[C@@H](CO)[C@H](O)[C@H]1O | 5.85% | –
O=C(Nc1ccc(-c2ccc3nncn3n2)cc1)C1CCCCC1 | -21.7% | –
O=C(CSc1ccc(-c2cccs2)nn1)Nc1ccccc1F | -10.7% | –

Structure (SMILES) | activity change, negative = growth inhibition | Potency
O=C(CN1CCCCCC1)Nc1c(Cl)cc(Cl)cc1Cl | -25.1% | –
COc1ccc(C2NC(=O)N(C)C3=C2C(=O)N(c2ccc(C(=O)O)cc2)C3)cc1 (stereo not given) | -7.11% | –
Cc1ccc(S(=O)(=O)N(C)c2ccc(OCC(=O)OCC(=O)N(CC#N)c3ccccc3)cc2)cc1 | 4.22% | –
O=C(Nc1cc(S(=O)(=O)N2CCOCC2)ccc1N1CCOCC1)c1c(F)cccc1Cl | 4.69% | –
Clc1ccc(-c2csc(-c3ccncc3)n2)cc1 | 5.47% | –
CC(C)CN1C(=O)CN(S(C)(=O)=O)CC1(C)C(=O)NCc1ccccc1 (stereo not given) | -2.61% | –
COc1ccc(C2C(=O)N(C3CCCCCC3)CC(=O)N2CCc2ccc(Cl)cc2)cc1OC (stereo not given) | – | 23.1 µM (active)
CCc1ccc(C(=O)N2CCN(S(=O)(=O)c3sc(C(=O)O)c(C)c3C(=O)O)CC2)cc1 | -12.2% | –
Cc1cccc(-n2c(SCC(=O)Nc3cccc(S(=O)(=O)NC4=NCCCCC4)c3)nc3ccccc3c2=O)c1C | – | 5.17 µM (active)
CCc1cccc(C)c1N1C(=O)CN(Cc2ccccc2)C1=S | -2.8% | –
CN(CC(=O)NNC(=O)CNC(=O)c1ccccc1Cl)S(=O)(=O)c1ccc(Cl)cc1 | -22% | –
CCOc1cc(CNCc2ccccn2)ccc1OCC(=O)NC(C)(C)C | -87.9% | –
O=C(Nc1ccnn1C1CCN(Cc2cccc(OCCO)c2)CC1)C1CCCC1 | 3.27% | –
NS(=O)(=O)c1ccc(CCNC(=O)CCCCCn2c(=O)[nH]c3ccccc3c2=O)cc1 | -16.3% | –
CC(=O)NCC(=O)N1CCC(n2nccc2NC(=O)CCCc2ccccc2)CC1 | -1.7% | –
Cc1cc(-c2n[nH]c(=S)n2/N=C/C(Br)=C/c2ccccc2)n[nH]1 | – | 1.64 µM (active)
CNC(=S)N1CCN(c2ccccn2)CC1 | -0.34% | –
COc1ccc(CCNS(=O)(=O)c2cccc3cccnc23)cc1OC | -2.46% | –
COc1ccc(OCC(=O)NNC(=O)C2CCC2)cc1 | -23.6% | –
O=C(Nc1nccs1)C1CCN(S(=O)(=O)c2ccc(Cl)c(C(F)(F)F)c2)CC1 | -10.5% | –
COc1ccc(NC(=O)C2Cc3c(-c4ccc5c(c4)OCO5)ccnc3O2)cn1 (stereo not given) | – | 4.11 µM (active)
Cc1cccc(Cc2c(C)nc3nc(SCc4ccccc4Cl)nn3c2C)c1 | – | 23.1 µM (active)

Structure (SMILES) | activity change, negative = growth inhibition | Potency
COc1ccc(S(=O)(=O)N2CCOCC2)cc1NC(=O)CC1CC2CCC1C2 (stereo not given) | -25.8% | –
CCOC(=O)[C@]12CCCC=C1N(CCC1=CCCCC1)C(=O)[C@H](CC(=O)N1CCOCC1)C2 | -80.8% | –
C=C1C(=O)OC2C1CCC(C)=CCCC1(C)OC21 (stereo not given) | – | 1.64 µM (active)
O=C(COc1ccccc1)OCc1cc(=O)n2nc(-c3cccs3)sc2n1 | -2.16% | –
Cn1cc(/C=C/C(=O)N2CCCC(C(=O)c3ccc(C(F)(F)F)cc3)C2)cn1 (stereo not given) | 8.27% | –
Cc1cnc(C(=O)N2CCOc3ccc(CN4CCCC(C(=O)c5cccnc5)C4)cc3C2)[nH]1 (stereo not given) | -10% [at 9.04 µM] | –
CN(C)c1cccc(C(=O)N2CCC(n3nccc3NC(=O)C3CCOC3)CC2)c1 (stereo not given) | 5.19% | –
CNC(=O)C(=O)N/N=C/c1ccccn1 | -1.38% | –
COc1ccccc1CNC(=O)Cn1nc(C)c2nn(-c3ccc(Cl)cc3)c(C)c2c1=O | – | 20.6 µM (active)
O=C(O)C(CCc1ccccn1)c1ccccc1 (stereo not given) | 24.6% | –
CN(CC(=O)Nc1ccccc1Cl)C(=O)COc1cccc2c1OC(C)(C)C2 | -16.5% | –
COc1ccc(S(=O)(=O)Nc2cc(C)on2)cc1NC(C)=O | 22.5% | –
O=c1oc2ccccc2cc1-c1cn(-c2ccccc2)c(=S)[nH]1 | – | 2.59 µM (active)
COc1ccccc1CNC(=O)Cn1c(=O)oc2cc(Cl)ccc21 | -27.3% | –
O=C(NNc1c2ccccc2nc2ccccc12)c1cc2ccccc2cc1O | – | 23.1 µM (active)
Cc1ccc([C@@H]2CC(=O)[C@@H]3CN(S(=O)(=O)c4ccc(C)cc4)[C@H](c4ccccc4F)C[C@@H]3N2S(=O)(=O)c2ccc(Cl)cc2)cc1 | -12.2% | –
CO[C@]1(NC(=O)CSC(F)F)C(=O)N2C(C(=O)O)=C(CSc3nnnn3CCO)CO[C@H]21 | 1.05% | –
CCOc1ccc(CC(=O)NCCS(=O)(=O)N2CCN(c3ccccc3)CC2)cc1 | -20.6% | –
COc1ccccc1N1CCN(c2ncnc3sc(C)c(-c4ccccc4)c23)CC1 | – | 23.1 µM (active)
CCc1nnc(NC(=O)c2ccco2)s1 | -0.358% | –
Cc1ccc(S(=O)(=O)N2[C@@H](c3ccccc3F)C(C(=O)O)=CC[C@H]2c2ccc(Cl)cc2)cc1 | -19.3% | –
